From PubChem BioAssay AID1159580 (chemical genetic matrix, 2015)
Hit rate of the full screen: of about 5,500 compounds, about 2,000 (36%) were called active. Inconclusive results (about 18%) are left out. Cut-off read from the data, not from the text of the source: active = normalized growth mostly below about 0.91 (no sharp cut-off); inconclusive = no clear call, values can overlap the other calls; inactive = mostly above about 0.92. Some of the results follow.

Assay: chemical genetic growth profiling, strain panel (AID 1159580);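 note: tested at 20 µM; growth read once vehicle control cultures reached saturation at 30 °C; 1 = growth at the plate median or of vehicle wells; lower values mean less growth of the strain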
Settings: growth OD
[1] = S. cerevisiae deletion strains, locus YAL013W, strain DEP1, stronger effect = lower value
[2] = S. cerevisiae deletion strains, locus YBR229C, strain ROT2, stronger effect = lower value
[3] = S. cerevisiae deletion strains, locus YCL061C, strain MRC1, stronger effect = lower value
[4] = S. cerevisiae deletion strains, locus YDL101C, strain DUN1, stronger effect = lower value
[5] = S. cerevisiae deletion strains, locus YDR150W, strain NUM1, stronger effect = lower value
[6] = S. cerevisiae deletion strains, locus YEL061C, strain CIN8, stronger effect = lower value
[7] = S. cerevisiae deletion strains, locus YGR078C, strain PAC10, stronger effect = lower value
[8] = S. cerevisiae deletion strains, locus YHR030C, strain SLT2, stronger effect = lower value
[9] = S. cerevisiae deletion strains, locus YHR087W, strain rtc3, stronger effect = lower value
[10] = S. cerevisiae deletion strains, locus YJR043C, strain POL32, stronger effect = lower value
[11] = S. cerevisiae deletion strains, locus YJR075W, strain HOC1, stronger effect = lower value
[12] = S. cerevisiae deletion strains, locus YKL190W, strain CNB1, stronger effect = lower value
[13] = S. cerevisiae deletion strains, locus YLR039C, strain RIC1, stronger effect = lower value
[14] = S. cerevisiae deletion strains, locus YLR058C, strain SHM2 (second series), stronger effect = lower value
[15] = S. cerevisiae deletion strains, locus YLR085C, strain ARP6, stronger effect = lower value
[16] = S. cerevisiae deletion strains, locus YLR262C, strain YPT6, stronger effect = lower value
[17] = S. cerevisiae deletion strains, locus YML094W, strain GIM5, stronger effect = lower value
[18] = S. cerevisiae deletion strains, locus YMR219W, strain ESC1, stronger effect = lower value
[19] = S. cerevisiae deletion strains, locus YMR263W, strain SAP30, stronger effect = lower value
[20] = S. cerevisiae deletion strains, locus YNL128W, strain TEP1, stronger effect = lower value
[21] = S. cerevisiae deletion strains, locus YNL153C, strain GIM3, stronger effect = lower value
[22] = S. cerevisiae deletion strains, locus YNL298W, strain CLA4 (second series), stronger effect = lower value
[23] = S. cerevisiae deletion strains, locus YNL322C, strain KRE1, stronger effect = lower value
[24] = S. cerevisiae deletion strains, locus YNR030W, strain Alg12, stronger effect = lower value
[25] = S. cerevisiae deletion strains, locus YOL006C, strain TOP1, stronger effect = lower value
[26] = S. cerevisiae deletion strains, locus YPL055C, strain LGE1, stronger effect = lower value
[27] = S. cerevisiae deletion strains, locus YPL241C, strain CIN2, stronger effect = lower value
[28] = S. cerevisiae deletion strains, locus YPR135W, strain CTF4, stronger effect = lower value
[29] = S. cerevisiae strains, strain wild type, stronger effect = lower value
[30] = S. cerevisiae deletion strains, locus YGR229C, strain SMI1, stronger effect = lower value

Measured: normalized growth

CC(=O)CSc1nsc(SCC(C)=O)c1C#N
inactive: [1] 1.01 | [2] 1 | [3] 1.01 | [4] 0.974 | S. cerevisiae deletion strains, locus YDL134C, strain PPH21, stronger effect = lower value 1.01 | [5] 0.99 | [6] 1.02 | [7] 0.997 | [8] 0.992 | [9] 0.971 | [10] 1 | [11] 0.995 | [12] 1.01 | [13] 1.01 | [14] 0.992 | [15] 1 | [16] 0.962 | [17] 1.01 | [18] 0.989 | [19] 0.996 | [20] 1.01 | [21] 0.979 | [22] 0.988 | [23] 1.01 | [24] 0.986 | [25] 0.87 | [26] 0.903 | [27] 0.992 | [28] 0.918 | [29] 1

COc1ccc2[nH]c(I)c(CCNC(C)=O)c2c1
active: [11] 1.11 [resistant]
inactive: [1] 1.03 | S. cerevisiae deletion strains, locus YAL040C, strain CLN3, stronger effect = lower value 0.959 | S. cerevisiae deletion strains, locus YCL061C, strain MRC1 (second series), stronger effect = lower value 1.01 | S. cerevisiae deletion strains, locus YDR363W, strain ESC2, stronger effect = lower value 1.02 | S. cerevisiae deletion strains, locus YER002W, strain NOP16, stronger effect = lower value 1.01 | [7] 1.02 | [30] 0.998 | [20] 1.1 | [21] 0.997 | S. cerevisiae deletion strains, locus YNL175C, strain NOP13, stronger effect = lower value 1.01 | S. cerevisiae deletion strains, locus YNL197C, strain WHI3, stronger effect = lower value 1.01 | S. cerevisiae deletion strains, locus YNL224C, strain SQS1, stronger effect = lower value 1.02 | [23] 1.02 | [26] 1.09 | [27] 1.01

CCCc1ccc(OC)cc1NC(C)=O
inactive: [1] 1.01 | [2] 1.01 | [3] 1.03 | [4] 1 | [5] 0.95 | [6] 0.996 | [7] 1.02 | [30] 0.991 | [8] 1.06 | [9] 1 | [10] 1 | [11] 0.996 | [12] 0.991 | [13] 1.02 | [14] 1.02 | [15] 1.03 | [16] 0.987 | [17] 1.03 | [18] 1.01 | [19] 1.01 | [21] 1.03 | [22] 1.05 | [23] 1.01 | [24] 1.02 | [25] 1.06 | [26] 0.99 | [27] 0.999 | [28] 1.06 | [29] 0.999
